The values that follow come from PubChem BioAssay.

This experiment can be described thus: binders of probe aHhip on microarray, primary screen, stem cell growth factor project, biochemical, small-molecule microarray, fluorescence 635/667 (AID 1087).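 Note: score merges spot fluorescence at 667nm with spot signal to noise ratio.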 The following applies: higher = more signal.
In turn, `CCOC(=O)C=Cc1cc(F)ccc1O` registered a composite z-score of 0.0524.

For the compound `[N-]=[N+]=Nc1ccccc1[C@@H]1OC(c2ccc(OCCCO)cc2)=N[C@]1(Cc1ccccc1)C(=O)NCc1ccccc1`, the composite z-score is 0.0614.

Consider `Cc1ccccc1C(O)C1C=CC2C(=O)NC(=O)C2N1Nc1ccc(Cl)cc1Cl` (configuration not stated), for which the composite z-score is -0.283.

In the case of `COc1ccc([Si](C)(C)[C@H]2[C@H](CCO)O[C@@]3(C(=O)N(Cc4ccccc4)c4ccc(N5CCOC5=O)cc43)[C@@H]2C)cc1`, the composite z-score was -0.226.

As to `COCC1C2CC[C@H]3C(OCc4ccc(OC)cc4)OC[C@]4(C)[C@H]3C2=C(CN4C(=O)OC(C)(C)C)[C@H](C)C1COC` (some centres not stated), the composite z-score was -0.164.

With `COCCOC(=O)N1C(=O)[C@@]2(c3cc(C#CC4(O)CCCCCC4)ccc31)[C@H](C(=O)N1CCN(c3ncccn3)CC1)[C@H]1C(=O)O[C@H](c3ccccc3)[C@H](c3ccccc3)N1[C@@H]2c1ccccc1OCCO`, the composite z-score stood at 0.0515.

Compound `COc1ccc(C(=O)Nc2cccc(CN3C(=O)[C@@]4(O[C@@H](CC(=O)N(CCO)Cc5ccccc5)[C@H]([Si](C)(C)c5ccc(OC)cc5)[C@H]4C)c4ccccc43)c2)cc1` returned a composite z-score of 0.0274.

Compound `COCCOC(=O)N1C(=O)[C@@]2(c3cc(C#CCNC(N)=O)ccc31)[C@H](c1ccc(O)cc1)N1[C@H](c3ccccc3)[C@H](c3ccccc3)OC(=O)[C@H]1[C@@H]2C(N)=O` came in with a composite z-score of -0.39.

Compound `O=C1C2C=CC(C(O)c3cccc(O)c3)N(Nc3ccccc3)C2C(=O)N1c1ccccc1` (configuration not stated) had a composite z-score of -0.0003.

As to `COc1ccc([Si](C)(C)[C@@H]2[C@@H](CC(=O)N3Cc4ccccc4C[C@H]3CO)O[C@]3(C(=O)N(c4ccccc4)c4ccccc43)[C@H]2C)cc1`, the composite z-score was 0.433.

`COc1ccc(C(O)C2C=CC3C(=O)N(c4ccccc4)C(=O)C3N2Nc2ccccc2F)cc1` (configuration not stated) gave a composite z-score of -0.0296.

`COCCOC(=O)N1C(=O)[C@@]2(c3cc(C#CCC(C(=O)OC)C(=O)OC)ccc31)[C@H](c1ccc(O)cc1)N1[C@H](c3ccccc3)[C@H](c3ccccc3)OC(=O)[C@H]1[C@@H]2C(=O)NC[C@H](O)c1ccccc1` yielded a composite z-score of 0.0749.

Regarding `COCC(=C=CC[C@H](O)c1cccc(OCCO)c1)C[C@H](O)COCc1ccccc1`, the composite z-score is -0.476.

As to `C=C(C)[C@@H]1CC=C(C(O)C2C=CC3C(=O)N(c4ccccc4)C(=O)C3N2Nc2ccc(C#N)cc2)CC1` (some centres not stated), the composite z-score is -0.112.

`COc1ccc(NC(=O)O[C@H]2[C@@H]3OC(=O)[C@H](Cc4cccc(Br)c4)C/C=C/C[C@@H](Cc4cccc(Br)c4)C(=O)O[C@H]3[C@@H](OC)O[C@@H]2CO)cc1` displayed a composite z-score of 0.285.

For `C=C(/C(=C/C[C@H](OC(=O)c1ccncc1)c1cccc(OCCO)c1)c1cnc2ccccc2c1)C(C)C`, the composite z-score came to 0.0695.

Take `CS(=O)(=O)CCOC(=O)C1=CC(CCCO)=CC(C2CC2)N(Cc2cccc(OC(F)(F)F)c2)C=C1C(=O)OCCS(C)(=O)=O` (configuration not stated): the composite z-score was -0.0994.

In the case of `NC(=O)[C@H]1[C@@H]2C(=O)O[C@@H](c3ccccc3)[C@@H](c3ccccc3)N2[C@@H](c2ccc(O)cc2)[C@]12C(=O)Nc1ccc(C#CC3=CCCCC3)cc12`, the composite z-score was -0.406.

In turn, `[N-]=[N+]=NCc1ccccc1[C@@H]1OC(c2ccc(OCCCO)cc2)=N[C@]1(Cc1ccccc1)C(=O)NCCN1CCOCC1` had a composite z-score of -0.126.

`COc1cc(C(O)C2C=CC3C(=O)N(Cc4ccccc4)C(=O)C3N2n2cnnc2)cc(OC)c1OC` (configuration not stated): the composite z-score is -0.0867.

`C=CCN1C(=O)[C@@]2(O[C@@H](CCO)[C@H]([Si](C)(C)c3ccc(OC)cc3)[C@H]2C)c2cc(N3CCOC3=O)ccc21` registered a composite z-score of -0.236.

As to `CC(C)[C@H]1NC(=O)[C@@]23C(=O)N[C@@H](Cc4ccccc4)C2[C@H](C)[C@@]2(C)O[C@H]2C3/C=C/C/C=C\CNC(=O)[C@H](Cc2ccccc2)NC1=O` (some centres not stated), the composite z-score turned out to be 0.235.

`O=C1C2C=CC(C(O)c3ccco3)N(Nc3ccccc3)C2C(=O)N1c1ccccc1` (configuration not stated): the composite z-score is -0.134.

`CC(C)C[C@@H]1NC(=O)[C@@]23C(=O)N[C@@H](Cc4ccccc4)C2[C@H](C)[C@@]2(C)O[C@H]2C3/C=C/C/C=C\CNC(=O)[C@@H](C)NC1=O` (some centres not stated) registered a composite z-score of -0.12.

`CCN(CC)c1ccc(N2CC=CC34O[C@@H]5/C=C\CCC(C)OC(=O)C5[C@H]3C(=O)N(C(C)CO)[C@@H]4C2=O)cc1` (some centres not stated) came in with a composite z-score of -0.652.

The compound `CO[C@H]1O[C@H](CO)[C@@H](OC(=O)c2ccc(Br)cc2)[C@@H]2OC(=O)[C@H](Cc3ccccc3)C/C=C/C[C@@H](Cc3ccccc3)C(=O)O[C@@H]12` registered a composite z-score of -0.0645.

Consider `CC(C)C(CO)N1C(=O)[C@@H]2[C@H]3C(=O)OCC=C[C@H]3OC23C=CCN(C(C)(C)C)C(=O)[C@@H]13` (some centres not stated), for which the composite z-score was -0.128.
